# Data published in publication PMC7862700, “An all-to-all approach to the identification of sequence-specific readers for epigenetic DNA modifications on cytosine”.
# Assays:
# Assay in all cases: DAPPL (digital affinity profiling via proximity ligation, sequencing); 10 mM Tris-HCl pH 7.5, 50 mM NaCl, 1 mM DTT, 4% glycerol, room temperature, 30 min; GST-TFs on glutathione beads, 16-mer random dsDNA library, 0.1% formaldehyde crosslink after washing; high values mean tight binding
# [1] = target: T1, FLI1 (Homo sapiens, UniProt Q01543 1-452); details: protein: recombinant; tags: N-terminal GST; dsDNA, one strand shown
# T1 sequence: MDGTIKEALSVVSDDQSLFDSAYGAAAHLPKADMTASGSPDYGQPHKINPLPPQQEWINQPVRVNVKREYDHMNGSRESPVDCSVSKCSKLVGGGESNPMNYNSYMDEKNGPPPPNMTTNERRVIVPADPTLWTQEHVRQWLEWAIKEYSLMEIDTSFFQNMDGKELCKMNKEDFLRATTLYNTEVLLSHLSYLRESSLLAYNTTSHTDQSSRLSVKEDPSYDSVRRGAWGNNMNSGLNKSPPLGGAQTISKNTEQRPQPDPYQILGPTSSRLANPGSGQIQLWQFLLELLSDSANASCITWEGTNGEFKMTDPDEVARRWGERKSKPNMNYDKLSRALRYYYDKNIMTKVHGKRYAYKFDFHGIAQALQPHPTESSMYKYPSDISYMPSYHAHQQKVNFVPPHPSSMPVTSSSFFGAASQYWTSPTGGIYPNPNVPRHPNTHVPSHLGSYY
# Procedure, shortened: (§1)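 A tag-only sample was pooled with DNA-barcoded human transcription factors that had been expressed in yeast as GST fusions and captured on glutathione beads. The pools were incubated for 30 min at room temperature with 200 nmole of a random double-stranded 16-mer DNA library in Tris/NaCl/DTT/glycerol buffer, then washed, crosslinked with 0.1% formaldehyde, proximity-ligated (BsaI/T4 ligase, 1 h, 37 °C), PCR-amplified and sequenced on an Illumina NextSeq500. Binding signal is each hexamer's read frequency for a factor divided by its frequency for the tag-only sample.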
# [2] = target: T2, ELK1 (Homo sapiens, UniProt P19419 1-428); details: protein: recombinant; tags: N-terminal GST; dsDNA, one strand shown
# T2 sequence: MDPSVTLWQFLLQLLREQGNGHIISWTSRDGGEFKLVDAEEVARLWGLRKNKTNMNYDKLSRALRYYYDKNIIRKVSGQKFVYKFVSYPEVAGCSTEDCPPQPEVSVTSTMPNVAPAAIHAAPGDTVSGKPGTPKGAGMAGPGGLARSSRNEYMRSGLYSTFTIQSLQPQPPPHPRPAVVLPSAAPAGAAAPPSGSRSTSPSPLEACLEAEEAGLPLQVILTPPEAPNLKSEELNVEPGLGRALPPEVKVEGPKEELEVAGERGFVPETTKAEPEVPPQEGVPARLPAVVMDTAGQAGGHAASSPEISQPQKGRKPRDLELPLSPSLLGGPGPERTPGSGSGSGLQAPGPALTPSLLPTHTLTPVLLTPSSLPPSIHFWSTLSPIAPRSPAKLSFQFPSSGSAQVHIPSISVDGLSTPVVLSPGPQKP
# Procedure, shortened: as §1
# [3] = target: T3, GABPA (Homo sapiens, UniProt Q06546 1-454); details: protein: recombinant; tags: N-terminal GST; dsDNA, one strand shown
# T3 sequence: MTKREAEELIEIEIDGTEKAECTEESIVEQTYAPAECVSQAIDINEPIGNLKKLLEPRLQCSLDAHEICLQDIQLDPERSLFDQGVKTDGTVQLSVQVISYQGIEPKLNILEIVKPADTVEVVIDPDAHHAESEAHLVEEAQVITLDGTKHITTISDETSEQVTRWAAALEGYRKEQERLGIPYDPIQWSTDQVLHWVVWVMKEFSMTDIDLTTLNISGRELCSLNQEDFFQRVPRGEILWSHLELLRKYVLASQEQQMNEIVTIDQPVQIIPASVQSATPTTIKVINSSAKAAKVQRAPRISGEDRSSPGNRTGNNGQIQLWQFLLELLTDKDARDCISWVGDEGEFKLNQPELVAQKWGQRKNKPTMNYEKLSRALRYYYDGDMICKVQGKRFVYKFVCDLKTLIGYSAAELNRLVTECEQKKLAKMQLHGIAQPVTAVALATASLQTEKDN
# Procedure, shortened: as §1
# [4] = target: T4, ERG (Homo sapiens, UniProt P11308 1-479); details: protein: recombinant; tags: N-terminal GST; dsDNA, one strand shown
# T4 sequence: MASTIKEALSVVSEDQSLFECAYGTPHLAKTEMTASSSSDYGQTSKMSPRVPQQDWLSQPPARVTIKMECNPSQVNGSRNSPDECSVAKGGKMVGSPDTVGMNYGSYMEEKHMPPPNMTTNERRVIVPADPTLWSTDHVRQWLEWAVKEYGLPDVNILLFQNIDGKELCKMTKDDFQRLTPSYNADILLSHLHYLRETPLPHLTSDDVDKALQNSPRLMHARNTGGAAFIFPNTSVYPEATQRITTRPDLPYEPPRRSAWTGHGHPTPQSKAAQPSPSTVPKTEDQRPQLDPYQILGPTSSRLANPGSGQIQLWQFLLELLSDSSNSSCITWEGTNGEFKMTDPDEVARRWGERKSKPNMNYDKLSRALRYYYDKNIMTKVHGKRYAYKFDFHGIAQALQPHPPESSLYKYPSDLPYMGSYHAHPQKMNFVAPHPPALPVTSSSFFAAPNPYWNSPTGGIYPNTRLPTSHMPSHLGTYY
# Procedure, shortened: as §1
# [5] = target: ELF1 (Homo sapiens, UniProt P32519 1-619); details: protein: recombinant; tags: N-terminal GST; dsDNA, one strand shown
# ELF1, sequence (P32519 whole entry): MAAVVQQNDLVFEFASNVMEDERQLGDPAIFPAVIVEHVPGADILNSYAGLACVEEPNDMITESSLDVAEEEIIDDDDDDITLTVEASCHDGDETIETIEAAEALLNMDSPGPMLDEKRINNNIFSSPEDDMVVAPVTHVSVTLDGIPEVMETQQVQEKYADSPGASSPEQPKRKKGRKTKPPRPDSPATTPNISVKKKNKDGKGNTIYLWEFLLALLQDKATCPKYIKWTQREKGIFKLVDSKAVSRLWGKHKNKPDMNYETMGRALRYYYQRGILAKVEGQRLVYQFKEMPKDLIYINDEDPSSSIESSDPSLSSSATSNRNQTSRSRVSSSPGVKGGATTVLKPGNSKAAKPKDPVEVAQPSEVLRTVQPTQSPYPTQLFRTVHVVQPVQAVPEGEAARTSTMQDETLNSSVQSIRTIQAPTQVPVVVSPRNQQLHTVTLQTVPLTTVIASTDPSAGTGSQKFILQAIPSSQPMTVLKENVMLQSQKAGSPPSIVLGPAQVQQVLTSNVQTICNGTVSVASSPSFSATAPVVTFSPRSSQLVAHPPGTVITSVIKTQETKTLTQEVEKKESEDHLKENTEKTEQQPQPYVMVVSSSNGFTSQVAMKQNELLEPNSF
# Procedure, shortened: as §1
# [6] = target: T5, EHF (Homo sapiens, UniProt Q9NZC4 1-300); details: protein: recombinant; tags: N-terminal GST; dsDNA, one strand shown
# T5 sequence: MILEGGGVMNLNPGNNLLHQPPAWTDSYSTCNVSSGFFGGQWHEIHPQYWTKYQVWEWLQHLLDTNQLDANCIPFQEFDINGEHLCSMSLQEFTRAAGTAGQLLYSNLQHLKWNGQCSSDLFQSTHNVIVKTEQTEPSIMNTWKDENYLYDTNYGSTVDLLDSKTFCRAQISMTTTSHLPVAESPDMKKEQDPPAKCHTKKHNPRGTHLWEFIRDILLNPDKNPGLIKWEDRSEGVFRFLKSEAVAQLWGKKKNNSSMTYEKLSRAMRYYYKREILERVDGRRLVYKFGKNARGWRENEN
# Procedure, shortened: as §1
# [7] = target: SPI1 (Homo sapiens, UniProt P17947 1-270); details: protein: recombinant; tags: N-terminal GST; dsDNA, one strand shown
# Procedure, shortened: as §1
# [8] = target: SPIB (Homo sapiens, UniProt Q01892 1-262); details: protein: recombinant; tags: N-terminal GST; dsDNA, one strand shown
# SPIB, sequence (Q01892 whole entry): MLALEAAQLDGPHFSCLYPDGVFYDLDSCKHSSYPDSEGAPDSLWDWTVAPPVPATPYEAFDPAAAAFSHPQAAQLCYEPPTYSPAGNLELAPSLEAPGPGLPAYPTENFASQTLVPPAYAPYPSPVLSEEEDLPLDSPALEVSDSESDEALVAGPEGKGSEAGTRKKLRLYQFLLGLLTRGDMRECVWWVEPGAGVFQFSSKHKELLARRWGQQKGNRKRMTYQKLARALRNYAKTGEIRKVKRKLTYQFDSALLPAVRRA
# Procedure, shortened: as §1
# [9] = target: T6, FEV (Homo sapiens, UniProt Q99581 1-238); details: protein: recombinant; tags: N-terminal GST; dsDNA, one strand shown
# T6 sequence: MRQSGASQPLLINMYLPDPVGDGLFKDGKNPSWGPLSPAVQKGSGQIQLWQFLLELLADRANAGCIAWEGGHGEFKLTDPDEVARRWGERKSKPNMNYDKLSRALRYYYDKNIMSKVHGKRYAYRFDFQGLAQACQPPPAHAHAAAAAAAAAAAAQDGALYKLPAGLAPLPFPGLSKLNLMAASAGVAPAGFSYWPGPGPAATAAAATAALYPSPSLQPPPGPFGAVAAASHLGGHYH
# Procedure, shortened: as §1
# [10] = target: ETV5 (Homo sapiens, UniProt P41161 1-510); details: protein: recombinant; tags: N-terminal GST; dsDNA, one strand shown
# ETV5, sequence (P41161 whole entry): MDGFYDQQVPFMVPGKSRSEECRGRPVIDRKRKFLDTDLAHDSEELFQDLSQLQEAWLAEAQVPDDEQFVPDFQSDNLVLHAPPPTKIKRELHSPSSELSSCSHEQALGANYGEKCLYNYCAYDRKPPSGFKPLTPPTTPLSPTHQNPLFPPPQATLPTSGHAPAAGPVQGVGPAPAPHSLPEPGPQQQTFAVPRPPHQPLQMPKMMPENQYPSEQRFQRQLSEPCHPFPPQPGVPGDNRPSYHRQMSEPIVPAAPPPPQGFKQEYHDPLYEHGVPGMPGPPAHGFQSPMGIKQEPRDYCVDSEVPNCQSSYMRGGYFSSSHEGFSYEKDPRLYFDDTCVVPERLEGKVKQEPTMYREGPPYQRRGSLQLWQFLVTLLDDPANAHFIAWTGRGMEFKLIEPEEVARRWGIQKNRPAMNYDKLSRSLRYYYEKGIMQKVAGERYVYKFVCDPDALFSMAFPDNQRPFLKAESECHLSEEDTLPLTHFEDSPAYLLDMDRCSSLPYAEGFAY
# Procedure, shortened: as §1
# [11] = target: HSF1 (Homo sapiens, UniProt Q00613 1-529); details: protein: recombinant; tags: N-terminal GST; chain copies: 3; dsDNA, one strand shown
# HSF1, sequence (Q00613 whole entry): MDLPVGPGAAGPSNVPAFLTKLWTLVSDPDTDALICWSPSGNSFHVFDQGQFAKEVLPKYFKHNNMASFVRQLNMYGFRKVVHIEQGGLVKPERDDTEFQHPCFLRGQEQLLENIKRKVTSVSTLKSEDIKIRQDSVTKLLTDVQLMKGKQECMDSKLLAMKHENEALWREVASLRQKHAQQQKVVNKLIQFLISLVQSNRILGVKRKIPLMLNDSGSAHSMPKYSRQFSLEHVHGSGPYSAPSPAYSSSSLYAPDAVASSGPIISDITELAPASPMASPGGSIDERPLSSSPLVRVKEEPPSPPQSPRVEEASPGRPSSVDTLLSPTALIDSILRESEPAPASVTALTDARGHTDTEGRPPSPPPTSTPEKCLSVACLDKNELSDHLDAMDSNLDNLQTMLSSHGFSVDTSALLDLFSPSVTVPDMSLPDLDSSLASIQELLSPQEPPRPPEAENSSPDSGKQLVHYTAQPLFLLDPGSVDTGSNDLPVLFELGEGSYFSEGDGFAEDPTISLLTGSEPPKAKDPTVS
# Procedure, shortened: as §1
# [12] = target: T7, SPIC (Homo sapiens, UniProt Q8N5J4 1-248); details: protein: recombinant; tags: N-terminal GST; dsDNA, one strand shown
# T7 sequence: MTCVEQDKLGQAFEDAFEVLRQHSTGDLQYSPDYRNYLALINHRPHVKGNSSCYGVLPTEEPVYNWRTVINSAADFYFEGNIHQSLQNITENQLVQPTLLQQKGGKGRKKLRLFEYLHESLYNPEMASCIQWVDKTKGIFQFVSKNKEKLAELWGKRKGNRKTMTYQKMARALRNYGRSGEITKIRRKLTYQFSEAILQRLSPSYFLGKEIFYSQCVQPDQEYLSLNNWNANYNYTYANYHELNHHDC
# Procedure, shortened: as §1
# [13] = target: ELF4 (Homo sapiens, UniProt Q99607 1-663); details: protein: recombinant; tags: N-terminal GST; dsDNA, one strand shown
# ELF4, sequence (Q99607 whole entry): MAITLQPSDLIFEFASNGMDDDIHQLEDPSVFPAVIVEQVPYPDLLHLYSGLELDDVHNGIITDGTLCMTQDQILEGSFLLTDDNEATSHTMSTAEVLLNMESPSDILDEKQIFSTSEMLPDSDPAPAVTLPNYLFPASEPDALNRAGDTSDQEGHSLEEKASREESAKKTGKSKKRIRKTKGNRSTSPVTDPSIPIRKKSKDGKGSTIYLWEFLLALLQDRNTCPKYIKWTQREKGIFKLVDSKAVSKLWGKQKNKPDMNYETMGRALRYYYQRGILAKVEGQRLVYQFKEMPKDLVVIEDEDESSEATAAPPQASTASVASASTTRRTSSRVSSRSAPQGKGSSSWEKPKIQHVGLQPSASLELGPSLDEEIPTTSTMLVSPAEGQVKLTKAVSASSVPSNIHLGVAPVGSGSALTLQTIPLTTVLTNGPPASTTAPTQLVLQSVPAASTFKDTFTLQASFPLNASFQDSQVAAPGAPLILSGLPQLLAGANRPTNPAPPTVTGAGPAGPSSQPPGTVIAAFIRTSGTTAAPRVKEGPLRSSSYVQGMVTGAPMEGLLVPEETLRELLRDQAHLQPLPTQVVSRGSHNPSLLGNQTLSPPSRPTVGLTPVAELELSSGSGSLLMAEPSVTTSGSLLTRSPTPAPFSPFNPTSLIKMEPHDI
# Procedure, shortened: as §1
# [14] = target: T8, ELK4 (Homo sapiens, UniProt P28324-2 1-405); details: protein: recombinant; tags: N-terminal GST; dsDNA, one strand shown
# T8 sequence: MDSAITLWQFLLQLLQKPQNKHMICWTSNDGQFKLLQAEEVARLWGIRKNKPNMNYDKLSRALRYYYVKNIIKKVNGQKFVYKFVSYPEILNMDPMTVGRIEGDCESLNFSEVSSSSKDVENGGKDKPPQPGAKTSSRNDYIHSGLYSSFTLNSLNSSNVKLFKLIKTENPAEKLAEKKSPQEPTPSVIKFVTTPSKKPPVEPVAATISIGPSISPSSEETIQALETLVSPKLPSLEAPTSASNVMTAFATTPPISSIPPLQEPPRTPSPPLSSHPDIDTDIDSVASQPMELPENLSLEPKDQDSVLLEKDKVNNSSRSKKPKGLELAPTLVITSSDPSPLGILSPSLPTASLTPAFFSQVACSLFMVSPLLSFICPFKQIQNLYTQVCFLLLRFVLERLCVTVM
# Procedure, shortened: as §1
# [15] = target: T9, ETV2 (Homo sapiens, UniProt O00321 1-342); details: protein: recombinant; tags: N-terminal GST; dsDNA, one strand shown
# T9 sequence: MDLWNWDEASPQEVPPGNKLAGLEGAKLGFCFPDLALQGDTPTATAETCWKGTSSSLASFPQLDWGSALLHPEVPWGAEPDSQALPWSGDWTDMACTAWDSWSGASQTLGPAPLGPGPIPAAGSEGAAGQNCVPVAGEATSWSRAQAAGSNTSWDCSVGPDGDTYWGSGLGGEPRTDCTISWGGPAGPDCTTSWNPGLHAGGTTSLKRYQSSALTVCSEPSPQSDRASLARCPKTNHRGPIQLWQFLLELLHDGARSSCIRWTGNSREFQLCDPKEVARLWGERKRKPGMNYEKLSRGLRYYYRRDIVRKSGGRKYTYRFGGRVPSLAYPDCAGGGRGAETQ
# Procedure, shortened: as §1
# [16] = target: T10, ELF3 (Homo sapiens, UniProt P78545 1-371); details: protein: recombinant; tags: N-terminal GST; dsDNA, one strand shown
# T10 sequence: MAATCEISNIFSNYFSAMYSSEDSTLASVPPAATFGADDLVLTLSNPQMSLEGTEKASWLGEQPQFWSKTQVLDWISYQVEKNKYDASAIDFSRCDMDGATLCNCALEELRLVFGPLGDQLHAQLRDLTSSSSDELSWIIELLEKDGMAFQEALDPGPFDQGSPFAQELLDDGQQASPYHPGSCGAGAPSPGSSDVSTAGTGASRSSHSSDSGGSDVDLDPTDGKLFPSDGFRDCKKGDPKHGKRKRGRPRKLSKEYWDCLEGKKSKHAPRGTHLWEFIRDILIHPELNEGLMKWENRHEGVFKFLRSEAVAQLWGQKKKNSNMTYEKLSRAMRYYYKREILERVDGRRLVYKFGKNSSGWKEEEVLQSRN
# Procedure, shortened: as §1
# [17] = target: CRX (Homo sapiens, UniProt O43186 1-299); details: protein: recombinant; tags: N-terminal GST; dsDNA, one strand shown
# CRX, sequence (O43186 whole entry): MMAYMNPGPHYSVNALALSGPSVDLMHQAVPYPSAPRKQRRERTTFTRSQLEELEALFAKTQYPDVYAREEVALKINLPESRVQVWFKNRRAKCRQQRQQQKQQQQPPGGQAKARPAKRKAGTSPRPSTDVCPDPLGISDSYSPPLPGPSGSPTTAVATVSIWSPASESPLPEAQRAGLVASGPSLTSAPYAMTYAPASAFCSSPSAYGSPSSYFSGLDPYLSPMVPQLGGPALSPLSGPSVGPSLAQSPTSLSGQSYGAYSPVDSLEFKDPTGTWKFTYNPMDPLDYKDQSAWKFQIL
# Procedure, shortened: as §1
# [18] = target: ETV1 (Homo sapiens, UniProt P50549 1-477); details: protein: recombinant; tags: N-terminal GST; dsDNA, one strand shown
# ETV1, sequence (P50549 whole entry): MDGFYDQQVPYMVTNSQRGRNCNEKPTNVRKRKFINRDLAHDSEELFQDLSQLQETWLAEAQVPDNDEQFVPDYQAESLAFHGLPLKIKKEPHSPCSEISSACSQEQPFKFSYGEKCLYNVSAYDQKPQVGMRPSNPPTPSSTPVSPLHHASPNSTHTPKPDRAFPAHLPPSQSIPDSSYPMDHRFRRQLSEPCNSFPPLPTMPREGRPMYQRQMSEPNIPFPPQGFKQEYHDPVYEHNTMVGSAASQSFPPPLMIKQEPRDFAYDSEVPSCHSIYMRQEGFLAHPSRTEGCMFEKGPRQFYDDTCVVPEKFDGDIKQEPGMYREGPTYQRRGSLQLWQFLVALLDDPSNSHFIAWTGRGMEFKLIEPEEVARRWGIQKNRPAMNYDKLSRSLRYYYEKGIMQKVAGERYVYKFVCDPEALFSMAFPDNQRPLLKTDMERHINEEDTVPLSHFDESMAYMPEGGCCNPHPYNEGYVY
# Procedure, shortened: as §1
sequence,measurement,setting,value
GCTGAA,binding signal,[1],"1.14 fold enrichment (6-mer frequency, TF over GST control)"
same,binding signal,[2],"1.09 fold enrichment (6-mer frequency, TF over GST control)"
same,binding signal,[3],"1.14 fold enrichment (6-mer frequency, TF over GST control)"
same,binding signal,[4],"1.03 fold enrichment (6-mer frequency, TF over GST control)"
same,binding signal,[5],"1.16 fold enrichment (6-mer frequency, TF over GST control)"
same,binding signal,[6],"1.1 fold enrichment (6-mer frequency, TF over GST control)"
same,binding signal,[7],"1.06 fold enrichment (6-mer frequency, TF over GST control)"
same,binding signal,[8],"1.11 fold enrichment (6-mer frequency, TF over GST control)"
same,binding signal,[9],"1.03 fold enrichment (6-mer frequency, TF over GST control)"
same,binding signal,[10],"1.16 fold enrichment (6-mer frequency, TF over GST control)"
same,binding signal,[11],"1.04 fold enrichment (6-mer frequency, TF over GST control)"
same,binding signal,[12],"1.31 fold enrichment (6-mer frequency, TF over GST control)"
same,binding signal,[13],"1.1 fold enrichment (6-mer frequency, TF over GST control)"
same,binding signal,[14],"1.23 fold enrichment (6-mer frequency, TF over GST control)"
same,binding signal,[15],"1.21 fold enrichment (6-mer frequency, TF over GST control)"
same,binding signal,[16],"1.18 fold enrichment (6-mer frequency, TF over GST control)"
same,binding signal,[17],"1.05 fold enrichment (6-mer frequency, TF over GST control)"
same,binding signal,[18],"1.05 fold enrichment (6-mer frequency, TF over GST control)"
